# Experimental data from ChEMBL document CHEMBL3988442, “University of Dundee, Small-Polar-MMV Screening Library” (2021).
# Out of some 66,000 compounds screened, about 960 (1.5%) showed an effect of 50% or more. The sample as a whole holds a higher share of strong results than the screen did.
# System: Trypanosoma brucei
# Experiment: Trypanosoma brucei 72 hour study
# Format: functional, organism-based
# Design: scale not given: in the data most compounds retested in dose-response had high values
smiles,measurement,setting,value
CN(CCC(O)c1ccccc1)Cc1nc(-c2ccccc2)no1 (configuration not stated),Percent Effect,"30.3 µM, […]",-13.82%
same,Percent Effect,"10 mM, 10 mM as filed; unlikely as a test dose",-49.39%
CC(C)CN1CCC2(C1)CN(S(=O)(=O)c1cn(C)cn1)C2.O=C(O)C(F)(F)F.O=C(O)C(F)(F)F,Percent Effect,"30.3 µM, […]",-13.21%
COc1ccccc1CN1CCC(c2nn(CCN)c3nccnc23)C1 (configuration not stated),Percent Effect,"30.3 µM, […]",99.59%
Cc1ccccc1CN1CCC(c2nn(CCN)c3nccnc23)C1 (configuration not stated),Percent Effect,"30.3 µM, […]",24.84%
NCCn1nc(C2CCN(Cc3ccccc3Cl)C2)c2nccnc21 (configuration not stated),Percent Effect,"30.3 µM, […]",22.22%
COCC(=O)N1C[C@@H]2CCCO[C@@H]2[C@H](N(C)Cc2ccco2)C1.O=C(O)C(F)(F)F,Percent Effect,"30 µM, 30.03 µM",-11.7%
O=C(O)C(F)(F)F.O=C1N(Cc2cccc(F)c2)CCC12CCN(c1ccccn1)CC2,Percent Effect,"30.3 µM, […]",-2.034%
CNCC[C@H]1CC(C)(C)Oc2ccc(OC)cc21,Percent Effect,"30.3 µM, […]",-16.4%
CNCC[C@H]1CC(C)(C)Oc2ccc(OCC3CC3)cc21,Percent Effect,"30.3 µM, […]",86.36%
COc1ccc2c(c1)[C@@H](CCNC(C)=O)CC(C)(C)O2,Percent Effect,"30.3 µM, […]",-14.03%
CN(C)c1nc2c(c(N3CCCC4(CC3)CNC(=O)O4)n1)CCCC2 (configuration not stated),Percent Effect,"30 µM, 30.03 µM",52.4%
CN(C)c1nc2c(c(N3CCC4(CC3)CNC(=O)C4)n1)CCCC2,Percent Effect,"30 µM, 30.03 µM",23.78%
Cc1nc(N(C)C)nc(N2CCC3(CC2)CNC(=O)O3)c1C,Percent Effect,"30 µM, 30.03 µM",-29.71%
CN(C)S(=O)(=O)N1C[C@@H](OCc2cccnc2)[C@H]2OCCC[C@H]21.O=C(O)C(F)(F)F,Percent Effect,"30 µM, 30.03 µM",-11.52%
CN(Cc1cccc(OC(F)F)c1)Cc1nc2c(cnn2C)c(=O)[nH]1,Percent Effect,"30.3 µM, […]",-25.39%
CN(CCS(=O)(=O)c1cc(Cl)ccc1Cl)CC(N)=O,Percent Effect,"30 µM, 30.03 µM",-15.71%
CN(CCS(=O)(=O)c1cc(Cl)ccc1Cl)CC(=O)Nc1cccc(F)c1,Percent Effect,"30 µM, 30.03 µM",-17.26%
CN(CCS(=O)(=O)c1cc(Cl)ccc1Cl)CC(=O)Nc1ccc(F)cc1,Percent Effect,"30 µM, 30.03 µM",64.98%
CC(=O)NC[C@]1(O)CCN(C(=O)c2ccc3c(c2)OCO3)C[C@H]1O,Percent Effect,"30.3 µM, […]",-26.03%
c1cc2cc[nH]c2c(CC2CN(Cc3cscn3)C2)n1,Percent Effect,"30.3 µM, […]",-15.51%
Cc1cnc(N2CCOCC3(CCN(c4ccccn4)C3)C2)nc1.O=C(O)C(F)(F)F.O=C(O)C(F)(F)F (configuration not stated),Percent Effect,"30 µM, 30.03 µM",-35.16%
CC(=O)NCC(=O)N1CCC2(CC1)C(=O)N(CC1CC1)c1ccccc12,Percent Effect,"30.3 µM, […]",-5.541%
CN(C)[C@H]1CCCCN(C(=O)c2cccc(N3CCS(=O)(=O)CC3)c2)C1,Percent Effect,"30 µM, 30.03 µM",11.69%
CN(C)[C@H]1CCCCN(C(=O)c2cccc(-c3cccc(F)c3)c2)C1,Percent Effect,"30 µM, 30.03 µM",59.87%
CN(C)C1CCCN(C(=O)c2cccc(-c3ncc[nH]3)c2)CC1 (configuration not stated),Percent Effect,"30 µM, 30.03 µM",-3.463%
COCc1nc2cc(NCc3ccncc3)ccc2o1,Percent Effect,"30 µM, 30.03 µM",16.85%
COCc1nc2cc(NCc3ccc(C)o3)ccc2o1,Percent Effect,"30 µM, 30.03 µM",13.96%
CCC(C)CNc1ccc2oc(COC)nc2c1 (configuration not stated),Percent Effect,"30 µM, 30.03 µM",94.42%
Cc1cccc(C(=O)N2CCN(CCC(C)C)CC2)n1,Percent Effect,"30.3 µM, […]",-20.29%
CCCN1Cc2nc(N3CCCC3)ncc2C1=O,Percent Effect,"30 µM, 30.03 µM",35.2%
c1ccc(-c2nnc3ccc(N4CCC5(CCOC5)C4)nn23)cc1 (configuration not stated),Percent Effect,"30 µM, 30.03 µM",81.34%
Cc1nnc2ccc(N3CCC4(CCOC4)C3)nn12 (configuration not stated),Percent Effect,"30 µM, 30.03 µM",-17.43%
FC(F)c1nnc2ccc(N3CCC4(CCOC4)C3)nn12 (configuration not stated),Percent Effect,"30 µM, 30.03 µM",-51.53%
c1cc(-c2n[nH]cc2-c2ccnc(N3CCCCCC3)n2)ccn1,Percent Effect,"30.3 µM, […]",36.75%
CCOC(=O)N1CCN(C(=O)c2sc(-c3ccccc3F)nc2C)CC1,Percent Effect,"30 µM, 30.03 µM",51.23%
Cc1nc(-c2ccccc2F)sc1C(=O)N1CCN(C)CC1,Percent Effect,"30 µM, 30.03 µM",37.21%
CC(=O)N1CCN(C(=O)c2sc(-c3ccccc3F)nc2C)CC1,Percent Effect,"30 µM, 30.03 µM",-46.44%
CC(=O)N1CCO[C@H]2[C@H](OCCCn3cccn3)CC[C@@H]21.O=C(O)C(F)(F)F,Percent Effect,"30.3 µM, […]",-5.128%
COc1cccc(CN(Cc2ccco2)Cc2cnc(C)n2C)c1.O=C(O)CC(O)(CC(=O)O)C(=O)O,Percent Effect,"30.3 µM, […]",15.04%
CN1C[C@@H](C(=O)N(C)C)[C@@]2(CCc3ccccc3C(=O)N2)C1.Cl,Percent Effect,"30.3 µM, […]",-15.68%
CNc1nc(C)c(C(=O)N2CCCCC2CN2CCCCCC2)s1 (configuration not stated),Percent Effect,"30 µM, 30.03 µM",17.59%
O=C(O)C(F)(F)F.O=C(O)C(F)(F)F.O=C(c1n[nH]c2c1CN(C1CCOC1)CC2)N1CCOCC1 (configuration not stated),Percent Effect,"30.3 µM, […]",0.9809%
CN(C)CCN1C(=O)CCCC12CCCN(C(=O)c1ccncc1)C2.O=C(O)C(F)(F)F.O=C(O)C(F)(F)F (configuration not stated),Percent Effect,"30.3 µM, […]",-7.261%
CN(C)CCN1C(=O)CCC12CCCN(C(=O)c1cccnc1)CC2.O=C(O)C(F)(F)F.O=C(O)C(F)(F)F (configuration not stated),Percent Effect,"30.3 µM, […]",-25.41%
CN(C)CCN1C(=O)CCC12CCN(C(=O)c1cccnc1)CC2.O=C(O)C(F)(F)F.O=C(O)C(F)(F)F,Percent Effect,"30.3 µM, […]",75.6%
O=C(O)C(F)(F)F.c1coc(CN2CCO[C@H]3[C@H](OCC4CCCC4)CC[C@@H]32)c1,Percent Effect,"30.3 µM, […]",1.448%
Cc1csc(N2CCN(CC(=O)N3CCNC3=O)CC2C)n1 (configuration not stated),Percent Effect,10 µM,-102.2%
CC(C)NC(=O)c1ccc2c(c1)nc1n2CCN(C(C)C)C1,Percent Effect,"30 µM, 30.03 µM",-14.37%
CC(C)NC(=O)c1ccc2c(c1)nc1n2CCN(c2ccccc2)C1,Percent Effect,"30 µM, 30.03 µM",50.34%
CC(C)NC(=O)c1ccc2c(c1)nc1n2CCN(Cc2ccco2)C1,Percent Effect,"30 µM, 30.03 µM",-8.027%
COCCN1CCC2(CC1)CC(NC(=O)CC1CC1)c1ccccc1O2.O=C(O)C(F)(F)F (configuration not stated),Percent Effect,"30.3 µM, […]",-15.57%
CCOC(=O)C1CCCCN1Cc1c[nH]nc1-c1ccc(F)cc1F (configuration not stated),Percent Effect,"30.3 µM, […]",-2.201%
COCC1CN(Cc2ccoc2)Cc2nn(C)cc21.O=C(O)C(F)(F)F (configuration not stated),Percent Effect,"30 µM, 30.03 µM",26.18%
CCC(=O)Nc1ccc2c(ccn2CCOC)c1,Percent Effect,"30 µM, 30.03 µM",30.95%
CC(C)Oc1ncc(C(=O)N2CCC(CC(N)=O)CC2)cc1Cl,Percent Effect,"30.3 µM, […]",-51.28%
COCCNC(=O)[C@H]1C[C@@H]2CCN(c3nncs3)C[C@H]2O1.O=C(O)C(F)(F)F,Percent Effect,"30 µM, 30.03 µM",50.75%
Cc1ccc(-c2cc(C3CCNCC3)nc(C)n2)cc1.Cl,Percent Effect,"30.3 µM, […]",86.87%
Cc1c(-c2cc(C(F)(F)F)nc(N3CCC(N)CC3)n2)cnn1C,Percent Effect,"30.3 µM, […]",47.45%
CCCc1nc(NCC(=O)N2CCOCC2)c2c(n1)c(C)nn2CC,Percent Effect,"30.3 µM, […]",-24.9%
Cc1ccc(C)c(NC(=O)N2C[C@H](N(C)C)C[C@H]2CO)c1,Percent Effect,"30 µM, 30.03 µM",-61.25%
CCCN1CCC(NC(=O)c2csc(C)c2C)CC1,Percent Effect,"30.3 µM, […]",-65.99%
CC(C)CC1CC(=O)Nc2c1cnn2Cc1ccco1 (configuration not stated),Percent Effect,"30 µM, 30.03 µM",-10.02%
CN1CCN(Cc2cnc3n2CCN(CCc2ccccc2)C3)CC1.O=C(O)C(F)(F)F.O=C(O)C(F)(F)F.O=C(O)C(F)(F)F,Percent Effect,"30.3 µM, […]",-12.43%
Cc1nn(C)c2ncnc(N3CCCC(C)(O)C3)c12 (configuration not stated),Percent Effect,"30 µM, 30.03 µM",2.016%
CCCN1CCC(NC(=O)c2csc(C)c2-c2ccccc2)CC1,Percent Effect,"30.3 µM, […]",-89.86%
O=C(CO)N1CCC(CCc2ccnc(Nc3cnccn3)c2)CC1,Percent Effect,"30.3 µM, […]",12.44%
Cn1ccc2c(C(=O)N3CCC(C(N)=O)CC3)cccc21,Percent Effect,"30 µM, 30.03 µM",51.42%
O=C(O)C1CCCN1c1nc(-c2ccc(Cl)cc2)cc(C(F)(F)F)n1 (configuration not stated),Percent Effect,"30 µM, 30.03 µM",-38.97%
Cc1cc(O)ccc1-c1cc(-c2cnn(C)c2C2CC2)c(C#N)c(N)n1,Percent Effect,"30.3 µM, […]",53.81%
COc1cccc(-c2noc(C3CCN(Cc4cn(C)nc4C)C3)n2)c1 (configuration not stated),Percent Effect,"30 µM, 30.03 µM",63.09%
CC(=O)N1CCN(Cc2ccco2)CC2(CC(=O)N(C)C2)C1.O=C(O)C(F)(F)F (configuration not stated),Percent Effect,"30.3 µM, […]",-65.74%
COc1ccc(CN(Cc2c[nH]cn2)CC2CCCO2)c(OC)c1.O=C(O)CC(O)(CC(=O)O)C(=O)O (configuration not stated),Percent Effect,"30.3 µM, […]",4.059%
Cn1cc(CN2C[C@@H]3COC[C@H](C(=O)Nc4cccnc4)[C@@H]3C2)cn1.O=C(O)C(F)(F)F.O=C(O)C(F)(F)F,Percent Effect,"30 µM, 30.03 µM",-8.066%
Cc1nn(C(C)C)c(C)c1CN1CCN(C2CCCCC2)C(=O)C1.O=C(O)CC(O)(CC(=O)O)C(=O)O,Percent Effect,"30.3 µM, […]",-4.336%
CNc1nc(C2CCCN2C(C)=O)nc2c1CN(CCO)CC2.O=CO (configuration not stated),Percent Effect,"30.3 µM, […]",20.17%
Cc1ccc(N2CCc3c(CN(C)Cc4ccco4)cncc3C2)nn1.Cl.Cl,Percent Effect,"30.3 µM, […]",-4.486%
CN1CCN(C(=O)C2CCN(c3cccnn3)C2)CC1 (configuration not stated),Percent Effect,"30.3 µM, […]",1.766%
Cc1cccc(CNC2CCCc3c2cnn3Cc2ccccc2)c1.Cl (configuration not stated),Percent Effect,"30.3 µM, […]",96.36%
CC(C)N1CCN(C(=O)c2csc3nc(-c4ccc(Cl)cc4)cn23)CC1,Percent Effect,"30 µM, 30.03 µM",-14.99%
CN1CCC(c2n[nH]cc2-c2ccnc(N)c2)C1 (configuration not stated),Percent Effect,"30.3 µM, […]",-5.978%
Cn1cc(CN2CCC(F)(F)C3(CCN(c4ccccn4)C3)C2)cn1.O=C(O)C(F)(F)F.O=C(O)C(F)(F)F (configuration not stated),Percent Effect,"30.3 µM, […]",-14.43%
Cc1occc1C(=O)N1CCC2(CC1)CC(OCc1ccccn1)CO2.O=C(O)C(F)(F)F (configuration not stated),Percent Effect,"30.3 µM, […]",-782.3%
Cc1nc(CN2CCCC(C)(CO)C2)no1 (configuration not stated),Percent Effect,"30 µM, 30.03 µM",-41.91%
Cc1cc(-c2cnc(NCc3ccc4c(c3)OCO4)nc2C(C)C)on1,Percent Effect,"30.3 µM, […]",70.78%
O=c1[nH][nH]cc1-c1ccnc(NCCc2cccc(O)c2)n1,Percent Effect,"30.3 µM, […]",-16.62%
Cc1cccc(CN(Cc2ccc(C)o2)C2CC(C)(C)NC(C)(C)C2)n1.O=C(O)CC(O)(CC(=O)O)C(=O)O,Percent Effect,"30.3 µM, […]",14.76%
O=C(CN1CC(c2nc(C3CC3)no2)C1)N1CCOCC1.O=C(O)C(=O)O,Percent Effect,"30 µM, 30.03 µM",47.84%
Nc1ncc2c(n1)CN(C1CCCC1)C2=O,Percent Effect,"30 µM, 30.03 µM",49.38%
FC1(F)CCN(Cc2cccnc2)CC12CCN(c1cnccn1)C2.O=C(O)C(F)(F)F.O=C(O)C(F)(F)F.O=C(O)C(F)(F)F (configuration not stated),Percent Effect,"30.3 µM, […]",-8.346%
CCNC(=O)NC[C@H]1COCc2nc3cc(C)ccc3n21,Percent Effect,"30.3 µM, […]",32.27%
CNC(=O)[C@@]12CCO[C@@H]1CCN(Cc1ccc3c(c1)OCO3)C2.O=C(O)C(F)(F)F,Percent Effect,"30.3 µM, […]",-39.27%
CC[C@@H]1N(Cc2ccc(OC)cc2)CCC[C@]12CCC(=O)N2CCOC.O=C(O)C(F)(F)F,Percent Effect,"30.3 µM, […]",-46.04%
Nc1ccc(C(=O)N2CCC(Oc3cccc(C(F)(F)F)c3)CC2)cn1,Percent Effect,"30.3 µM, […]",54.87%
O=C(Nc1cnccn1)[C@@H]1CCO[C@@H]2CCN(Cc3ccsc3)C[C@@H]21.O=C(O)C(F)(F)F,Percent Effect,"30.3 µM, […]",-603.1%
CC1(C)CN(C(CNC2=NCCN2)c2ccc(Cl)cc2)CCO1.I (configuration not stated),Percent Effect,"30 µM, 30.03 µM",11.29%
Cc1cc2ncc(CN(C)C)c(C3CCN(C)CC3)n2n1,Percent Effect,"30.3 µM, […]",99.05%
